Assay results taken from the supplement of paper PMC7765376.
Over roughly 1,500 compounds, “Excess HSA synergy score (sum over dose matrix of excess over highest single agent)” has its median near 43; the lowest 2% begin near -900. The sample holds the lowest values, similar compounds and a random draw of the others, so the mix is not that of the screen.

System: PEO-1
Experiment: Excess HSA synergy score (sum over dose matrix of excess over highest single agent) (score (summed % response)); higher = less synergy / more antagonism (negative = synergy)
Conditions: 72 h, read-out: viability/apoptosis luminescence (CellTiter-Glo or Caspase3-Glo / not stated per table)
[1] = matrix design: 6x6, 5-fold dilutions (primary screen)

CO[C@@]12[C@H](COC(N)=O)C3=C(C(=O)C(C)=C(N)C3=O)N1C[C@@H]1N[C@@H]12 [Mitomycin C] + CC[C@H](NC(=O)[C@H](C)NC)C(=O)N1C[C@@H](O)C[C@H]1Cc1c(-c2[nH]c3cc(F)ccc3c2C[C@@H]2C[C@H](O)CN2C(=O)[C@H](CC)NC(=O)[C@H](C)NC)[nH]c2cc(F)ccc12 [Birinapant]
Excess HSA synergy score [1]: -351 | Excess HSA synergy score (matrix design: 10x10, 9-step dilutions (confirmatory)): -1240

CC(C)OC(=O)C1=CN(C(=O)c2ccc(F)c(F)c2)CC(C)(C)c2c1[nH]c1ccccc21 [Turofexorate isopropyl] + CC[C@H](NC(=O)[C@H](C)NC)C(=O)N1C[C@@H](O)C[C@H]1Cc1c(-c2[nH]c3cc(F)ccc3c2C[C@@H]2C[C@H](O)CN2C(=O)[C@H](CC)NC(=O)[C@H](C)NC)[nH]c2cc(F)ccc12 [Birinapant]
Excess HSA synergy score [1]: 99.9

Cc1cc(O)c2c3c4c(cc(O)c13)C(C)(C)C(=O)c1c(O)cc(O)c(c1-4)C2=O [Resistomycin] + CC[C@H](NC(=O)[C@H](C)NC)C(=O)N1C[C@@H](O)C[C@H]1Cc1c(-c2[nH]c3cc(F)ccc3c2C[C@@H]2C[C@H](O)CN2C(=O)[C@H](CC)NC(=O)[C@H](C)NC)[nH]c2cc(F)ccc12 [Birinapant]
Excess HSA synergy score [1]: -31.1

CCN1CCN(CC(=O)Nc2ccc(-c3cccc4c(=O)cc(N5CCOCC5)oc34)c3sc4ccccc4c23)CC1 + CC[C@H](NC(=O)[C@H](C)NC)C(=O)N1C[C@@H](O)C[C@H]1Cc1c(-c2[nH]c3cc(F)ccc3c2C[C@@H]2C[C@H](O)CN2C(=O)[C@H](CC)NC(=O)[C@H](C)NC)[nH]c2cc(F)ccc12 [Birinapant]
Excess HSA synergy score [1]: 32

CCOc1ccc(Cc2cc([C@@H]3O[C@H](CO)[C@@H](O)[C@H](O)[C@H]3O)ccc2Cl)cc1 [Dapagliflozin] + CC[C@H](NC(=O)[C@H](C)NC)C(=O)N1C[C@@H](O)C[C@H]1Cc1c(-c2[nH]c3cc(F)ccc3c2C[C@@H]2C[C@H](O)CN2C(=O)[C@H](CC)NC(=O)[C@H](C)NC)[nH]c2cc(F)ccc12 [Birinapant]
Excess HSA synergy score [1]: 212

Nc1ccc(C(=O)Nc2cccc(-c3nc(N4CCOCC4)c4oc5ncccc5c4n3)c2)cn1 + CC[C@H](NC(=O)[C@H](C)NC)C(=O)N1C[C@@H](O)C[C@H]1Cc1c(-c2[nH]c3cc(F)ccc3c2C[C@@H]2C[C@H](O)CN2C(=O)[C@H](CC)NC(=O)[C@H](C)NC)[nH]c2cc(F)ccc12 [Birinapant]
Excess HSA synergy score [1]: -134

Cc1c(C(=O)Nc2ccc(N3C[C@@H](C)O[C@@H](C)C3)nc2)cccc1-c1ccc(OC(F)(F)F)cc1 [Sonidegib] + CC[C@H](NC(=O)[C@H](C)NC)C(=O)N1C[C@@H](O)C[C@H]1Cc1c(-c2[nH]c3cc(F)ccc3c2C[C@@H]2C[C@H](O)CN2C(=O)[C@H](CC)NC(=O)[C@H](C)NC)[nH]c2cc(F)ccc12 [Birinapant]
Excess HSA synergy score [1]: 68.2
